From PubChem BioAssay (NCI)
The panel holds about 83,000 compounds, 20% with a hit somewhere; the sample as a whole holds those more often.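 Each cell line was grown in a 96-well plate and treated with one concentration of compound for 48 hours. Values below 10 were considered active.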 Values without a mark were called inactive. Calls of active or inactive are those of the source.

Assays:
Assay in all cases: NCI-60 one-dose screen, 48 h (100 = growth as untreated, 0 = no growth, -100 = all killed)
[1] = system: HT29 colon; conditions: 10 µM unless noted
[2] = system: SNB-75 CNS; conditions: 10 µM unless noted
[3] = system: SNB-19 CNS; conditions: 10 µM unless noted
[4] = system: U251 CNS; conditions: 10 µM unless noted
[5] = system: PC-3 prostate; conditions: 10 µM unless noted
[6] = system: SK-MEL-5 melanoma; conditions: 10 µM unless noted
[7] = system: UACC-62 melanoma; conditions: 10 µM unless noted
[8] = system: LOX IMVI melanoma; conditions: 10 µM unless noted
[9] = system: SK-MEL-28 melanoma; conditions: 10 µM
[10] = system: SK-MEL-2 melanoma; conditions: 10 µM unless noted
[11] = system: UO-31 renal; conditions: 10 µM unless noted
[12] = system: TK-10 renal; conditions: 10 µM unless noted
[13] = system: ACHN renal; conditions: 10 µM unless noted
[14] = system: CAKI-1 renal; conditions: 10 µM unless noted
[15] = system: A498 renal; conditions: 10 µM unless noted
[16] = system: CCRF-CEM leukemia; conditions: 10 µM unless noted
[17] = system: MOLT-4 leukemia; conditions: 10 µM unless noted
[18] = system: SR leukemia; conditions: 10 µM unless noted
[19] = system: SN12C renal; conditions: 10 µM unless noted
[20] = system: EKVX NSCLC; conditions: 10 µM unless noted

Structure (SMILES) | growth [1] | growth [2] | growth [3] | growth [4] | growth [5] | growth [6] | growth [7] | growth [8] | growth [9] | growth [10] | growth [11] | growth [12] | growth [13] | growth [14] | growth [15] | growth [16] | growth [17] | growth [18] | growth [19] [%] | growth [20] [%]
Oc1c(C(Nc2ccccn2)c2cccc(Oc3ccccc3)c2)ccc2cccnc12 (stereo unspecified) | -93.5% (active) | -99.1% (active) | -80.7% (active) | -89.2% (active) | -90.3% (active) | -68.1% (active) | -86.6% (active) | -86.5% (active) | -97.2% (active) | -82.9% (active) | -90.4% (active) | -90.9% (active) | -88.8% (active) | -90.3% (active) | -61% (active) | -59% (active) | -70.1% (active) | -49.7% (active) | – | –
COc1cc(NC(=O)CCSc2nc3ccccc3c(=O)n2CCc2ccccn2)cc(OC)c1OC | 102% | 8.5% (active) | 98.6% | 85.1% | 81.6% | 87.8% | 84% | 94.8% | 83.3% | 92.4% | 85% | 111% | 91% | 89% | 74.7% | 83.2% | 87.6% | – | – | –
CCOc1ccc2c(c1)CN(Cc1ccc(Cl)cc1)CO2 | 57.3% | -39.4% (active) | 18.1% | 25.4% | 49.1% | 74.1% | 62.4% | 35.2% | 41.9% | 50.4% | 40.5% | 20.1% | 33.2% | 54.2% | 39.5% | 78.1% | 83.2% | 41.5% | 67.7 | –
O=c1c(-c2nc3ccccc3[nH]2)cc2ccccc2n1Cc1cn(Cc2ccc(F)cc2)nn1 | 2.52% (active) | -19.2% (active) | 21.8% | 14.2% | 22% | 6.69% (active) | 17.2% | 12.8% | 45.1% | – | -18.9% (active) | 21.7% | 15% | 32.9% | -14.5% (active) | 23.4% | 19.9% | 30.2% | 14.2 | 31.4
CCCCCCn1c(=N)n(CC(O)COc2cccc(C)c2)c2ccccc21 (stereo unspecified) | -46.2% (active) | -92.1% (active) | 12.6% | -75.7% (active) | -11% (active) | -98.7% (active) | -72.4% (active) | -86.3% (active) | – | -79.7% (active) | -96.1% (active) | -86.4% (active) | -52.9% (active) | -21.6% (active) | -13% (active) | 1.25% (active) | -3.39% (active) | -28.5% (active) | 28.6 | –
COc1cccc2c(=O)c3c(sc12)c(NCCCNCCO)nc1ccccc13 | -43.8% (active) | 17.2% | 63.6% | 14.4% | 45% | 72.6% | 77.4% | 37.2% | – | 94.1% | 27.4% | 58.6% | 33.6% | 48.1% | 14.5% | 29.2% | 1.38% (active) | 0.0565% (active) | 56.5 | 53.9
COc1ccc2sc(N(Cc3cccnc3)C(=O)c3ccc(C#N)cc3)nc2c1 | 23.4% | 74% | 98.6% | 67.4% | 78.2% | 80.9% | 86.9% | 75.9% | 50.2% | – | 75.6% | 96.6% | 91.2% | 91.9% | 89.6% | 72.1% | 57.8% | 66.4% | 80 | –
NC1C(N)C(N)C1N (stereo unspecified) | 106% | 71.8% | 94.3% | 101% | 96.1% | 113% | 99.1% | 95.1% | – | 92% | 77.9% | 99.1% | 96.8% | 101% | 116% | 85.1% | 83.7% | 86.8% | 96.8 | 121
COc1cc(-c2c3c(c(Br)n2Cc2ccccc2)-c2nc(N)sc2CC3)cc(OC)c1OC | 105% | 73.7% | 88.2% | 85.3% | 78.6% | 87.1% | 68.3% | 87.5% | 87.3% | – | 70.6% | 119% | 88.3% | 97.4% | 80.5% | 44.4% | 50.6% | 40.2% | – | –
Nc1cccc(Nc2cc(S(=O)(=O)O)c(N)c3c2C(=O)c2ccccc2C3=O)c1 | 96.3% | 82.2% | 101% | 95.5% | 100% | 103% | 106% | 85% | – | 100% | 110% | 107% | 96.3% | 92.8% | 102% | 101% | 103% | 115% | 99 | 85.1
CN(C)CCCNCc1ccc(-c2ccc(F)c(Cl)c2)o1 | -30.6% (active) | 40.5% | 73.6% | -29.8% (active) | 38.7% | 6.38% (active) | 20.1% | -90.1% (active) | -86.9% (active) | – | 16.7% | 42.8% | 30.1% | 37.5% | 78.2% | 1.99% (active) | -4.5% (active) | -22.9% (active) | 60.2 | –
COc1ccc(C2C3=C(COC3=O)N(CCO)c3cc4c(cc32)CCC4)cc1 (stereo unspecified) | 15.4% | 42.4% | 62.2% | 42% | 54.6% | 35.7% | 48.3% | 51% | – | 77.9% | 75.7% | 77.9% | 67.7% | 48% | 73.2% | 64.3% | 45.4% | 35.8% | 95.1 | 66.7
O=C(Nc1nc2c(s1)CCc1c-2c(Br)n(Cc2ccccc2)c1Br)c1ccccc1 | 51.6% | -10.7% (active) | 65.7% | 57.3% | 67.3% | 41% | 62.4% | 68.5% | – | 89.4% | 57.6% | 54.9% | 46.8% | 67.4% | 75% | 77% | 83.1% | 70.3% | 87.7 | –
Brc1ccc(Oc2ccc(Nc3ncnc4onc(-c5ccccc5)c34)cc2)cc1 | 95.5% | 86.7% | 106% | 98.9% | 102% | 92.6% | 88.6% | 94.5% | – | 110% | 73% | 110% | 105% | 91.8% | 82.4% | 97.3% | 94% | 94.2% | 94.8 | 105
CCCCCCc1cc2cc(-c3nc4ccccc4[nH]3)c(=Nc3ccccc3C)oc2cc1O | 2.75% (active) | 47.8% | 71.7% | 34% | 37.6% | 41.7% | 54.5% | 25.5% | -10.3% (active) | – | 20.3% | 46.8% | 51% | – | 79.7% | 25.3% | 21% | -14.5% (active) | 45.8 | –
CCN1C(=O)N(CC)C2C1NN=c1s/c(=C3\C(=O)N(C(C)C)c4ccccc43)c(=O)n12 (stereo unspecified) | 2.15% (active) | 41.2% | 31.3% | 20.6% | 25.8% | 2.79% (active) | 16.9% | 20.7% | – | 23.8% | 45.4% | 56.5% | 25.4% | 31.8% | -2.49% (active) | 9.92% (active) | 13.8% | 10.6% | 21.6 | 31.5
O=C1/C=C/[C@@H](O)[C@@H]2C[C@@H](O)C[C@H]2/C=C/CCCCO1 | 2.63% (active) | 29.7% | 28.7% | 39.7% | -17.5% (active) | -93.1% (active) | 64.1% | 1.64% (active) | – | 8.85% (active) | 8.64% (active) | 32.1% | 17.9% | 18.4% | -25.5% (active) | – | 5.39% (active) | 14.4% | 45.3 | 20.6
